# The whole screen tested about 340,000 compounds, of which about 3,300 (0.97%) were called active.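 Rule for the calls: active = inhibition above the mean over all tested compounds plus 3 SD (cut at about 30% in these data); inactive = the rest.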 The entries come from a sample that favours actives as a whole.
# Target: Platelet-activating factor acetylhydrolase 2, cytoplasmic (Homo sapiens) (UniProt Q99487)
# Assay: inhibition of cytoplasmic PAF acetylhydrolase 2 – biochemical, fluorescence polarization, human, primary screen (AID 492956);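 note: inhibitors block probe labeling of enzyme so polarization drops; 0% = enzyme with DMSO and 100% = wells lacking PAFAH2 protein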
# Conditions: recombinant PAFAH2, FP-rhodamine activity probe, at 3.39 µM, active compounds read high
row,SMILES,inhibition
1,O=C(NCc1cccnc1)c1cccnc1Sc1ccc(Cl)cc1,2.4% (inactive)
2,COC(=O)c1onc(-c2c(OC)cc(OC)cc2OC)c1C(=O)OC,-0.23% (inactive)
3,Cc1cc(C(=O)OCC(=O)Nc2ccccc2Cl)c(C)o1,45.1% (active)
4,Cc1ccn2c(=O)nc(SCC(=O)NCc3ccc(F)cc3)nc2c1,10.6% (inactive)
5,Cc1cnc(C(=O)OCC(=O)Nc2ccc(Cl)cc2Cl)cn1,-10.2% (inactive)
6,O=C(CN1C(=O)NC2(CCOc3ccccc32)C1=O)NCc1ccc(F)cc1 (stereo not given),-2.58% (inactive)
7,O=C(Nc1nnc(SCc2c(Cl)cccc2Cl)s1)c1cccc([N+](=O)[O-])c1,57.2% (active)
8,Cn1cccc1C(=O)OCC(=O)c1ccc(Br)s1,40.2% (active)
9,CCCc1cc(=O)n2[nH]c(SCc3ccccc3)nc2n1,58.2% (active)
10,O=C(OCC(=O)N1CCCCC1)c1ccc(OC(F)(F)F)cc1,5.16% (inactive)
11,Cc1cc(C(=O)OCC(=O)c2c(N)n(C)c(=O)n(C)c2=O)c(C)o1,10.2% (inactive)
12,C[C@@H]1CC[C@]2(O[C@@H](CCO)C[C@H](O)[C@H]2O)O1,-8.93% (inactive)
13,CCCCn1c(O)c(N=NC(=O)Cn2c(C(F)(F)F)nc3ccccc32)c2ccccc21,-3.07% (inactive)
14,O=c1oc(/C=C/c2ccccc2)nc2ccccc12,76.7% (active)
15,CCOC(=O)c1ccccc1OC(=O)Oc1ccccc1C(=O)OCC,2.01% (inactive)
16,CCOC(=O)CSc1nnc(NC(=O)c2cccc(S(=O)(=O)N3CCCC3)c2)s1,1.53% (inactive)
17,COc1ccccc1CNC(=O)COC(=O)c1cccs1,60.2% (active)
18,Cc1noc(/C=C/c2ccco2)c1S(=O)(=O)N1CCC(C(=O)N2CCc3ccccc32)CC1,-7.75% (inactive)
19,c1coc(-c2nc3nc4ccccc4n3nc2-c2ccco2)c1,45.7% (active)
20,COc1ccccc1/C=C/C(=O)NC1CC2CCC1C2 (stereo not given),-0.78% (inactive)
21,C=C1c2c(Cl)ccc(O)c2C(O)=C2C(=O)[C@]3(O)C(O)=C(C(N)=O)C(=O)[C@@H](N(C)C)[C@@H]3[C@@H](O)C12 (stereo not given in full),42% (active)
22,O=C1/C(=C/c2cccs2)CCC1C1CCCC1 (stereo not given),5.54% (inactive)
23,O=C(COC(=O)C1CCCCC1)Nc1ccc([N+](=O)[O-])cc1,59.7% (active)
24,COc1cc(C(=O)OCC(=O)NC23CC4CC(CC(C4)C2)C3)cc(OC)c1OC,77.8% (active)

row,SMILES,inhibition
1,CC(C)C1N=C2c3ccccc3N=C(SCC(=O)c3ccc(O)c(O)c3)N2C1=O (stereo not given),43.8% (active)
2,Cc1cc(=O)oc2c(C)c(OCC(=O)NCCN3CCOCC3)ccc12,-1.89% (inactive)
3,C=CCOc1ccc(C(=O)Nc2ccccc2C(=O)N2CCCC2)cc1,7.79% (inactive)
4,Cc1cccc(C)c1NC(=O)CN1C(=O)C(C)Oc2ccccc21 (stereo not given),4.2% (inactive)
5,O=c1c2c(nc3cc(-c4cccc(Cl)c4)[nH]n13)CCCC2,2.97% (inactive)
6,CN(C)C(CNC(=O)CCCOc1ccccc1)c1ccco1 (stereo not given),1.39% (inactive)
7,CCOCc1nnc(NC(=O)CCC2CCCCC2)s1,3.07% (inactive)
8,COCc1c(C(=O)OCC(=O)Nc2ccc(OC(F)F)cc2)oc2ccccc12,30.5% (active)
9,CC1(C)CC(O)C(CCC(O)c2ccccc2)C(C)(C)N1 (stereo not given),4.72% (inactive)
10,Cc1cc(-n2cnc(-c3cn(C)nc3C)n2)no1,2.99% (inactive)
11,Cc1oc2cc([N+](=O)[O-])c(O)c([N+](=O)[O-])c2c1C(=O)c1ccc(Br)cc1,8.04% (inactive)
12,COc1cccc2oc(CCc3ccccc3)cc(=O)c12,6.23% (inactive)
13,CCOc1ccc(CCNC(=O)C2=C(C)C(=O)OC23CCC(C)CC3)cc1OCC (stereo not given),5.73% (inactive)
14,CCOc1ccccc1OCC(=O)Nc1ccccc1C(=O)NC1CC1,2.58% (inactive)
15,COc1ccccc1CSc1ncc(-c2ccc([N+](=O)[O-])cc2)[nH]1,12% (inactive)
16,CN(C)C(=O)c1ccc(NC(=O)COC(=O)c2cc3c(s2)CCCCC3)cc1,22.8% (inactive)
17,COc1ccc(C(=O)OCC(=O)Nc2ccc3[nH]c(=O)[nH]c3c2)c(OC)c1OC,2.25% (inactive)
18,Cc1ccc(CNC(=O)COC(=O)C2CCC2)cc1,3.66% (inactive)
19,O=C(NCc1ccco1)/C(=C/c1cccc([N+](=O)[O-])c1)NC(=O)c1ccco1,-0.82% (inactive)
20,CCOC(=O)C1CCCCN1Cc1ccc(OC)c(OC)c1OC (stereo not given),-0.46% (inactive)
21,C=CCNC(=O)/C=C/c1ccc(C(C)C)cc1,10% (inactive)
22,O=C(Cn1nnc2ccccc2c1=O)NCc1ccc(Cl)cc1,4.44% (inactive)
23,Cc1ccc(S(=O)(=O)N(C)C)cc1NC(=O)/C=C/c1cccs1,5.59% (inactive)
24,C=CCn1c(=S)[nH]c2scc(-c3ccco3)c2c1=O,38.7% (active)

row,SMILES,inhibition
1,O=C(O)C(c1ccccc1)N1C(=O)/C(=C\c2ccc(-c3cccc(Cl)c3)o2)SC1=S (stereo not given),40.3% (active)
2,NS(=O)(=O)c1ccc(NS(=O)(=O)/C=C/c2ccccc2)cc1,4.92% (inactive)
3,O=S(=O)(O)c1cc2onnc2c2ccccc12,18.2% (inactive)
4,CC(C)CNC(=O)COC(=O)/C=C/c1ccco1,69% (active)
5,CCOc1c(OC)cccc1C(=O)NCC1(c2ccccc2)CCCC1,-1.33% (inactive)
6,O=C(NNC(=O)c1ccccc1O)c1ccccc1O,39% (active)
7,O=C(Cc1ccc(NC(=O)C2CCCN(C(=O)C3CCCCC3)C2)cc1)Nc1cccc(C(=O)N2CCCCC2)c1 (stereo not given),-2.71% (inactive)
8,CCOC(=O)NC(=O)/C(C#N)=C\c1ccccc1,-7.65% (inactive)
9,O=C1c2ccccc2NC(c2ccc(-c3cccc(Cl)c3)o2)N1O (stereo not given),-3.11% (inactive)
10,Cc1ccc(NC(=O)C(=O)NCC2CCN(C(=O)c3cccc([N+](=O)[O-])c3)CC2)cc1,3.36% (inactive)
11,CC1(C)NC(=O)N(CC(=O)Nc2cc(C(F)(F)F)cc(C(F)(F)F)c2)C1=O,2.33% (inactive)
12,CC(C)[C@H](NC(=O)N1CCn2c1nc1ccccc12)C(=O)NCc1ccc2c(c1)OCO2,-3.27% (inactive)
13,O=C(COc1ccccc1O)NC1CCCC1,1.1% (inactive)
14,CC1(C)CC(=O)c2cnc3nc4ccccc4n3c2C1,-0.49% (inactive)
15,O=C(COC(=O)c1ccc(F)cc1)Nc1ccc2c(c1)OCO2,81% (active)
16,Cc1ccc(S(=O)(=O)N(C)C)cc1NC(=O)COC(=O)c1c(C)noc1C,-9.47% (inactive)
17,O=C(CNCCO)NC12CC3CC(CC(C3)C1)C2,0.19% (inactive)
18,CCOC(=O)c1ccc(NC(=O)CNC(=O)c2ccco2)cc1,1.1% (inactive)
19,CCCCCNC(=O)C1c2ccccc2Oc2ccccc21,-0.79% (inactive)
20,Cc1ccc2c(c1)C1CN(C)CCC1N2C(=S)Nc1ccc(Cl)cc1Cl (stereo not given),8.44% (inactive)
21,O=C(COC(=O)CC1CC2CCC1C2)NC(=O)NC1CCCC1 (stereo not given),1.25% (inactive)
22,COc1ccc(/C=C/C(=O)OCC(=O)Nc2cccc(Oc3ccccc3)c2)c(OC)c1,44.5% (active)
23,O=C(OCc1nc2ccccc2[nH]1)C1CCCCC1,59.9% (active)
24,C=CCC(NCCCO)c1cccc(OC)c1OC (stereo not given),5.85% (inactive)

row,SMILES,inhibition
1,CCCCCN1CC(O)=C(c2ccccc2)C1=N,-3.01% (inactive)
2,Cn1c(=O)c2c(ncn2CC(=O)N/N=C/c2cn[nH]c2-c2ccc(F)cc2)n(C)c1=O,3.66% (inactive)
3,CC(NC(=O)c1ccccc1)C(=O)OCC(=O)Nc1cccc(S(=O)(=O)N2CCCC2)c1 (stereo not given),7.86% (inactive)
4,Cc1cc(C(=O)COc2ccccc2Cl)c(C)n1C1CC1,0.58% (inactive)
5,CC(=O)c1c(N2CCN(c3ccc(F)cc3)CC2)nc(=S)n(-c2ccccc2)c1C,-5.81% (inactive)
6,COc1ccccc1NC(=O)N(O)C1(C#N)CCCCC1,17.2% (inactive)
7,CC1CCc2c(sc3c2C2=NS(=O)(=O)CCN2C=N3)C1 (stereo not given),0.66% (inactive)
8,CCC(=O)c1ccc(OCC(=O)OCC(=O)NC2CCCCCC2)cc1,1.93% (inactive)
9,CCCCCN(C(=O)CCC(=O)OCCOc1ccc(OC)cc1)c1c(N)n(CCCC)c(=O)[nH]c1=O,0.6% (inactive)
10,CC(=O)NS(=O)(=O)c1ccccc1,-3.11% (inactive)
11,COc1ccc(NC(=O)CS(=O)(=O)c2ccccc2)cc1,-6.64% (inactive)
12,Cc1cc(N)n(-c2ccc(S(=O)(=O)N3CCCC3)cc2[N+](=O)[O-])n1,3.65% (inactive)
13,O=C(c1ccc(=O)[nH]c1)N(Cc1ccco1)C1(C(=O)NC2CCCCC2)CCCCC1,-0.52% (inactive)
14,COc1ccc(C(=O)OCC(=O)Nc2cccc(C(C)=O)c2)cc1OC,81.3% (active)
15,O=C(NCCNc1ccc([N+](=O)[O-])cc1)c1cccc2c(Br)cccc12,2.72% (inactive)
16,CCCCNC(=O)N(O)C1N(/N=C/c2ccc(N(C)C)cc2)C(=S)SC1(C)C (stereo not given),39% (active)
17,COc1ccccc1C(=O)OCC(=O)Nc1cccc(S(=O)(=O)NC2=NCCCCC2)c1,12.3% (inactive)
18,Cc1ccc2c(c1)N(C(=O)CCC(=O)N1CCc3ccccc3C1)CCO2,1.77% (inactive)
19,CCc1cccc(C)c1NC(=O)COC(=O)CC1CCCC1,68.3% (active)
20,Cn1nccc1NC(=O)CC(CC(=O)O)c1ccccc1 (stereo not given),4.64% (inactive)
21,COc1cccc(NC(=O)COC(=O)c2ccc3ccccc3n2)c1,-5.69% (inactive)
22,CC(=O)Nc1ccc(SC[C@H](Cc2ccccc2)N2CC[C@@H](C)CCC2=O)cc1,1.61% (inactive)
23,CC(C)c1ccc(NC(=O)COC(=O)c2ccc(CN3CCCC3=O)cc2)cc1,85% (active)

# From PubChem BioAssay AID492956 (The Scripps Research Institute Molecular Screening Center, 2010)
